USP17 block = inhibitors of human USP17 deubiquitinase | A8MUK1 | purified USP17, Ub-rhodamine cleavage fluorescence, 3 h | inhibition, % at 50 µM | 6.5% of 47,000 active | AID 1645855
USP28 block = inhibitors of human USP28 deubiquitinase | Q96RU2 | AID 1645857 | inhibition, % at 25 µM | 3% of 47,000 active | purified USP28, Ub-rhodamine cleavage fluorescence, 30 min
OTUD3 inh = inhibitors of human OTUD3 deubiquitinase; purified OTUD3, Ub-rhodamine fluorescence, 2 h; inhibition, % at 25 µM; 0.7% of 47,000 active
USP30 inh = inhibitors of human USP30 deubiquitinase; purified USP30, Ub-rhodamine cleavage fluorescence; inhibition, % at 25 µM; 5.3% of 47,000 active; Q70CQ3
Target sequence (Q70CQ3 whole entry, looked up): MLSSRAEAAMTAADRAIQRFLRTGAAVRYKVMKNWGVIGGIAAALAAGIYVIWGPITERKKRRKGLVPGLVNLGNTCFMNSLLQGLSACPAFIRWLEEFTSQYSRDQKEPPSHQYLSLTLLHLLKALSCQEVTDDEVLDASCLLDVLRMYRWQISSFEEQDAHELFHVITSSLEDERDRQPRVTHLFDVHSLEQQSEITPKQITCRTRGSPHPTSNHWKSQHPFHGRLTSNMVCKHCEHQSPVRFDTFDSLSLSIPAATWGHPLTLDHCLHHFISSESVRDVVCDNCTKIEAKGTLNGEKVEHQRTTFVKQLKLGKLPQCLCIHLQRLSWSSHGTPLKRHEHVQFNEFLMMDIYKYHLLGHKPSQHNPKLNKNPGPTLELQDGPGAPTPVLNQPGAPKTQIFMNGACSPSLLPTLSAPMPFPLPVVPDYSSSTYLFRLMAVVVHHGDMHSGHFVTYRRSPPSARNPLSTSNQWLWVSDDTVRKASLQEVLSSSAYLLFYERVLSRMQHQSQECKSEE
Hits are given with their value; i = inactive; nt = no result given. Sampled rows, rich in hits. Any-hit rate of the full collection: about 11%. No stated cut-off is given here; in the data, active means inhibition above about 30%; inactive means the rest.

SMILES	USP17 block	USP28 block	OTUD3 inh	USP30 inh
O=C(Nc1cc(F)c2nc(N3CCCC3)ccc2c1)c1ccco1	55.5	i	i	i
COc1ccc(OC)c(NC(=O)c2ccc(N3C(=O)N4CCc5c([nH]c6ccc(OC)cc56)[C@@]4(C)C3=O)cc2)c1	i	i	i	i
O=C(c1cc2occc2c(Nc2ccc(F)cc2)n1)N1CCN(c2ccccc2F)CC1	i	i	i	i
Cc1c(C)n(C)c2ccc(C(=O)NC3CCN(Cc4ccccc4)CC3)cc12	i	35	i	i
C=C1C(=O)OC(CCCCC)C1C(=O)O (stereo not drawn)	i	36	i	i
COc1ccc(C(=O)Nc2cccc(-c3csc(C)n3)c2)cc1OC	i	46	i	i
CC(C)c1ccc(C(C)NC(=O)c2cccc(N(C)C)c2)cc1 (stereo not drawn)	39	i	i	i
COc1ccc(OC)c(NC(=O)c2sc(-c3ccccc3)nc2C)c1	51.3	44.3	47.9	74.5
O=C1CC(c2ccccc2)n2nc(NC(=O)c3ccccc3)nc2N1 (stereo not drawn)	i	i	i	i
O=c1oc2c3c(c(Cl)cc2c2c1CCCC2)OCN(Cc1ccccc1)C3	44	i	i	i
CCCn1ccc(C(=O)NC[C@H]2C[C@@]3(C)[C@@H](O)CCCC[C@H]3N2C(C)=O)n1	i	i	i	i
COc1ccc(-n2ncc3c(Nc4ccc(OCc5ccccc5)cc4)ncnc32)cc1	i	i	i	i
O=C(COc1ccccc1C(=O)Nc1ccc2c(c1)OCO2)Nc1ccc(Br)cc1	i	i	i	i
Cc1c(C)c2ccc(OCC(=O)N3CCC(Cc4ccccc4)CC3)cc2oc1=O	i	42	i	48
NCCn1nc(C2CCN(C(=O)Cc3cccc(F)c3)C2)c2cccnc21 (stereo not drawn)	37	i	i	i
CCc1nccn1Cc1nc(-c2ccc(Cl)cc2)no1	i	43	i	i
Cc1cccc(NC(=O)C(C)n2c(C)nc3onc(C)c3c2=O)c1 (stereo not drawn)	i	i	i	i
CCc1ccccc1NC(=O)c1nnn(-c2ccccc2)n1	i	i	i	i
COc1cccc(F)c1-c1nc(C)c(C(=O)NCc2ccccc2)s1	i	i	i	i
Cc1cc(O)c2c(c1)C(=O)c1cc(O)cc(O)c1C2=O	i	i	i	i
Cc1cccc(-n2c(Cc3cc(=O)[nH]c(=O)[nH]3)nnc2SCC(=O)Nc2ccc(F)cc2F)c1	i	i	i	i
COc1ccc(-c2nc(C)c(C(=O)NCc3ccc(S(N)(=O)=O)cc3)s2)cc1	56.6	i	i	i
O=C(NCc1ccncc1)c1nc2c(s1)CCCN2c1ncccn1	i	i	i	i
Cc1ccc2ncc(S(=O)(=O)c3ccccc3)c(N3CCCCCC3)c2c1	i	i	i	i
CC(=O)O[C@@H](C/C=C(\C)C(=O)O)[C@@H](C)[C@H]1C[C@H](OC(C)=O)[C@@]2(C)C3=CC[C@H]4C(C)(C)[C@H](O)CC[C@]4(C)C3=CC[C@]12C	56	45	i	62
SMILES	USP17 block	USP28 block	OTUD3 inh	USP30 inh
COC1=C2C[C@@H](C)C[C@H](OC)[C@H](O)[C@@H](C)/C=C(\C)[C@H](OC(N)=O)[C@@H](OC)/C=C\C=C(/C)C(=O)NC(=CC1=O)C2=O	i	i	i	i
Cc1cccc(OCCn2c(CCNC(=O)C3CCCCC3)nc3ccccc32)c1	42	i	i	79
CCN1C/C(=C\c2ccc(N3CCOCC3)c([N+](=O)[O-])c2)c2nc3ccccc3c(C(=O)O)c2C1	i	i	i	i
CCc1cccc(-n2nnnc2N2CCN(C(=O)Nc3ccccc3C)CC2)c1	i	i	i	i
O=S1(=O)CCN(Cc2c(F)cccc2F)c2c(F)nc(N3CCOCC3)c(F)c21	67	i	i	i
Cn1nc(C2CCCN(S(=O)(=O)c3ccc(F)cc3)C2)c2nccnc21 (stereo not drawn)	i	i	i	i
O=C(NCc1ccccn1)c1cn(-c2cccc(Cl)c2)nn1	33	i	i	i
Cc1ccc(S(=O)(=O)N2CCc3nc(N4CCOCC4)[nH]c(=O)c3CC2)cc1C	i	i	i	i
O=C(NC1CCN(Cc2ccccc2)CC1)c1[nH]nc2c1CCc1ccccc1-2	i	62.1	i	i
COc1ccccc1NC(=O)Cn1cc(C(=O)c2ccc(C)cc2)c(=O)c2cc(Cl)ccc21	60.5	i	i	i
COc1ccc(OC)c(NC(=O)CN2c3ccccc3S(=O)(=O)c3ccccc32)c1	i	i	i	i
O=C(CN1C(=O)COc2cc(Cl)ccc21)NC1CC1	i	i	i	i
Cc1nnc(SCC(=O)Nc2ccc3[nH]c(=O)[nH]c3c2)n1-c1ccccc1	34.0	i	i	i
Cc1cccc(NC(=O)c2cnc(N3CCCC3)nc2C)c1	i	i	i	i
CC(=O)c1ccc(S(=O)(=O)N2CCC3(CC2)NC(=O)c2ccccc2N3)cc1	i	i	i	i
COc1ccc(-c2nsc(NC(=O)C(C)Oc3ccccc3F)n2)cc1 (stereo not drawn)	i	i	i	i
O=C(CSc1ncn(-c2ccccc2)n1)Nc1ccc(Cc2ccncc2)cc1	41	46	i	39
NC(=O)c1cc(-c2csc(NNc3ccccc3)n2)ccc1O	47	i	i	i
COCC(=O)N1CCC2(CC1)CC(C(=O)N1CCCC1)c1ccccc12 (stereo not drawn)	i	i	i	i
Cc1cnc(NC(=O)CNC(=O)c2ccccc2F)s1	i	i	i	i
CCOC(=O)C1=C(COc2ccc(C#N)cc2)NC(=O)NC1CC (stereo not drawn)	i	i	i	i
Fc1ccc(-c2nnc(Cc3nc(-c4ccccc4F)no3)o2)cc1	i	i	i	i
Cc1ccccc1-n1ccc2nc(N3CCCC3)ncc2c1=O	i	i	i	i
C/C=C\C1=CC(=O)[C@]23C[C@H]2[C@]2(C)CO[C@@]1(O)[C@@]3(O)O2	52.4	i	i	i
COc1cccc(-n2nnc(C(=O)Nc3ccc(C)c(C)c3)c2C)c1	i	58	i	i
SMILES	USP17 block	USP28 block	OTUD3 inh	USP30 inh
O=C1Nc2ccccc2C2(CCN(S(=O)(=O)c3ccc(F)cc3)CC2)O1	i	i	i	i
N#Cc1ccc(NC(=O)Nc2cccn(Cc3ccccc3Br)c2=O)cc1	81	63	45	30
COc1ccc(C(=O)N(C)C2(C(=O)Nc3c(C)cccc3C)CCCCC2)cc1	i	i	i	i
Cc1ccc2nnc(-c3ccccc3)c(C(=O)N3CCN(c4ccccn4)CC3)c2c1	50	i	i	i
CCc1cccc2c(C(=O)COC(=O)C(NC(=O)c3cccc(S(=O)(=O)N4CCOCC4)c3)C(C)C)c[nH]c12 (stereo not drawn)	i	i	i	i
COc1ccc(CNC(=O)CN(C(=O)CCC(=O)Nc2ccccn2)c2ccc(OC)cc2)cc1	i	i	i	i
COc1ccc(-c2cc(C(=O)NCC(c3ccc(C)cc3)N3CCCC3)no2)cc1 (stereo not drawn)	i	i	i	i
O=C(COc1ncnc2ccccc12)Nc1ccc(OCc2ccccc2)cc1	48	nt	i	nt
CCc1ccc(-n2nc(C)c3c2NC(=O)CC3C(=O)c2ccc3c(c2)OCCO3)cc1 (stereo not drawn)	56.8	i	i	i
COc1cccc(NS(=O)(=O)c2ccc(Oc3ccccc3OC)cc2)c1	36.3	33.6	i	36.8
COc1cccc(NC(=O)c2nc3c(s2)CCN(C(=O)c2cccnc2)CC3)c1	i	i	i	i
CC(C)CC1NC(=O)C(NC(=O)c2ncccc2O)C(C)OC(=O)C(c2ccccc2)N(C)C(=O)C(C)NC(=O)C(C(C)C(C)C)N(C)C(=O)CN(C)C(=O)C2CC(O)CN2C1=O (stereo not drawn)	i	i	i	i
